Experimental findings from PubChem BioAssay (NCI) are described below.

Each structure is given as a SMILES string. Several values for one entry are separate records, joined by “and”; a condition that tells them apart may be missing. Equal entries are not always repeated. The panel holds about 83,000 compounds, 20% with a hit somewhere; the sample as a whole holds those more often.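 The endpoint reported here, percent growth, reads 100 for growth as untreated, 0 for no net growth and -100 for all cells dead.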 Activity calls are given as the source filed them. The calls were made as follows: active = growth percent below 10; inactive = the rest.

For this test, the system named is MDA-MB-468 breast. The test can be described thus: NCI-60 one-dose screen, 48 h (100 = growth as untreated, 0 = no growth, -100 = all killed). To be noted: 10 µM unless noted.
With `NS(=O)(=O)c1ccc(Nc2nc(SCC(=O)c3ccc(Cl)cc3)nc3c2CCCC3)cc1`, the growth was 57.9% (inactive).

As for `COc1ccc(-c2cc3cnc4ccccc4c3oc2=O)cc1`, the growth is 99.8% (inactive).

For the compound `CC[C@@H](C)/C=C(C)/C=C/C(=O)c1c(O)c(-c2ccc(OC(=O)[C@@]34CC[C@@](C)(C(=O)O3)C4(C)C)cc2)cn(O)c1=O`, the growth was -4.05% (active).

Consider `Brc1ccc2c(c1)CN(C1CCCCC1)CO2`, for which the growth was 110% (inactive).

Turning to `O=C(CC(CC(=O)c1ccccc1)c1ccccc1O)c1ccccc1`, the growth was 100% (inactive).

As for `CC(Oc1ccc(Cl)cc1)c1ccccc1` (stereo not given), the growth is 99.9% (inactive).

Consider `CCc1c(Cl)nc(N)nc1Nc1ccc(C)c(C)c1`, for which the growth is 83.2% (inactive).

For the compound `Cn1cc(-c2nnc(-c3ccccc3)s2)c2cc(Br)cnc21`, the growth is 59.4% (inactive).

Regarding `CC1C(=O)CCCC1=O`, the growth was 122% (inactive).

As to `CCc1nn(Cc2ccccc2)c2nc(C)c(CCc3ccccc3)c(Cl)c12`, the growth was 88.3% (inactive).

On to `Oc1ccc(Cc2ccc(O)c3ncccc23)c2cccnc12`, for which the growth was -16% (active).

For `CCCCCN1C(=O)CCC1=O`, the growth was 108% (inactive).

With `O=C(/C=C/c1sc(Cl)nc1Cl)c1ccc(F)cc1`, the growth is 40.9% (inactive).

For the compound `Nc1nc2ccccc2c2c(=O)c3ccc(Cl)cc3sc12`, the growth was 3.53% (active).

For the compound `CN(C)c1ccc(/C=C\C(=O)c2ccccc2)cc1`, the growth was 84.8% (inactive) and 88.3% (inactive) and 83.9% (inactive).

For `C=CCn1c(SCC(=O)Nc2ccc(C(=O)/C=C/c3cc(OC)c(OC)c(OC)c3)cc2)nnc1-c1cc(-c2ccc(OC)cc2)nc2ccccc12`, the growth was 103% (inactive).

As for `O=C1/C(=C/c2ccc(F)cc2)CN(Cc2cn(CCNc3ccnc4cc(Cl)ccc34)nn2)C/C1=C\c1ccc(F)cc1`, the growth is -64.2% (active).

Consider `O=C(/C=C/C=C/c1csc(Br)n1)NO`, for which the growth was 99.7% (inactive).

On to `O=C1CNC(c2ccccc2)C(c2ccccc2)N1` (stereo not given), for which the growth was 93.1% (inactive).

With `Cc1cccc2c(=O)c3c(sc12)c(NCCCN)nc1ccccc13`, the growth is -38.5% (active).

As to `CCc1onc(-c2ccc(OC)cc2)c1-c1ccccc1OCCN(CC)CC`, the growth was 80% (inactive).

`COC1=C(C)C(=O)N2[C@@H]1[C@H](c1ccccc1)OC21C=CC(=O)C=C1`: the growth was -20.4% (active).

For `CCN(CC)CCOc1ccccc1C`, the growth was 118% (inactive).

For `CNC(=O)NCC1OC(n2cnc3c(NC(=O)Nc4ccccc4)ncnc32)C2OC(C)(C)OC12` (stereo not given), the growth is 101% (inactive).

Regarding `CN1CCN(Cc2ccc(NC(=O)c3cncc(C#Cc4cnn5ccccc45)c3)cc2C(F)(F)F)CC1`, the growth is -36.1% (active).

Regarding `Nc1nc(N)c2[nH]cnc2n1`, the growth is 69.9% (inactive).

Consider `COc1ccc([C@@H]2[C@@H](Oc3ccccc3)C(=O)N2c2cc(OC)c(OC)c(OC)c2)cc1F`, for which the growth is 4.05% (active).

As for `C=C1C(=O)O[C@H]2[C@H]1CC/C(COC(=O)NCc1c[nH]c3ccccc13)=C\CC[C@@]1(C)O[C@@H]21`, the growth was 48% (inactive).

Turning to `CCOC(=O)NCCc1nc2c([nH]1)c(=O)n(C)c(=O)n2C`, the growth was 112% (inactive).

As for `O=C(CCc1ccc(O)cc1)N/N=C/c1cc(Br)ccc1O`, the growth was 56.8% (inactive).

`O=C(Nc1cccc(-n2cc(-c3ccncc3)c(-c3cc(O)cc(Cl)c3)n2)c1)Nc1ccc(Cl)c(Cl)c1`: the growth is -1.88% (active).

As for `Nc1c(C(=O)Nc2ccc(Cl)cc2)cc(-c2nc3ccccc3s2)c(=O)n1NS(=O)(=O)c1ccc(Cl)cc1`, the growth is 110% (inactive).

As for `NCCOc1ncccc1/C=C1\c2ccccc2-c2ccc(C(F)F)cc21`, the growth is 85.5% (inactive).

Take `COc1cccc(-c2nn(-c3ccccc3)cc2-c2ccnc(NCCNS(=O)(=O)c3ccc(C(F)(F)F)cc3)c2)c1`: the growth was 9.78% (active).

For the compound `COc1ccc(-c2nc(N/N=C/c3cccc(O)c3)nc(N3CCOCC3)c2C#N)cc1`, the growth was 87.1% (inactive).

For `CCN1CC2=C(Nc3nc(SC)[nH]c(=O)c3C2c2cc(OC)c(OC)c(OC)c2)/C(=C/c2cc(OC)c(OC)c(OC)c2)C1` (stereo not given), the growth was 95.8% (inactive).

Turning to `CC(=O)CC(=O)OC/C=C(/C)CCC=C(C)C`, the growth is 97.6% (inactive).

In the case of `COCCNC1=C(Cl)C(=O)c2ccccc2C1=O`, the growth is 76.8% (inactive).

As for `COc1ccc(-c2n[nH]nc2-c2cc(OC)c3c(c2)OCO3)cc1`, the growth was 38.6% (inactive).

`CN(C)c1cccc2c(S(=O)(=O)/N=C(\N)Nc3nc4ccccc4s3)cccc12`: the growth is -8.02% (active).
